Results filed as inconclusive are left out. The source made the active and inactive calls. Unless noted, the call rests on the fitted dose curve.
Key:
[1] = qHTS for Inhibitors of the Functional Ribonucleoprotein Complex (vRNP) of Lassa (LASV) Arenavirus: LASV Primary Screen - GLuc reporter signal (AID 1347082; calls by dose curve; tested in HEK293 reporter line; further: nearly all actives have a fitted effect of over 60% in size); settings: LASV minigenome vRNP, Gaussia luciferase reporter; series mostly up to 57.5 µM
[2] = qHTS for Inhibitors of the Functional Ribonucleoprotein Complex (vRNP) of Lassa (LASV) Arenavirus: Viability assay - alamar blue signal for LASV Primary Screen (AID 1347083; calls by dose curve; tested in HEK293 reporter line; further: nearly all actives have a fitted effect of over 80% in size); settings: cell viability, alamar blue fluorescence (LASV minigenome counter-screen); series mostly up to 57.5 µM
[3] = qHTS for Inhibitors of the Functional Ribonucleoprotein Complex (vRNP) of Lymphocytic Choriomeningitis Arenaviruses (LCMV): Viability assay - alamar blue signal for LCMV Primary Screen (AID 1347085; calls by dose curve; tested in HEK293 reporter line; further: nearly all actives have a fitted effect of over 80% in size); settings: alamar blue viability counter-screen, LCMV vRNP screen cells; series mostly up to 57.5 µM
[4] = biological target: Nucleoprotein (Lymphocytic choriomeningitis virus (strain Armstrong)) (UniProt P09992); assay: qHTS for Inhibitors of the Functional Ribonucleoprotein Complex (vRNP) of Lymphocytic Choriomeningitis Arenaviruses (LCMV): LCMV Primary Screen - GLuc reporter signal (AID 1347086); settings: LCMV minigenome vRNP cell assay, Gaussia luciferase reporter; series mostly up to 57.5 µM; further: nearly all actives have a fitted effect of over 70% in size

Measured: Potency

Nucleoprotein (Lymphocytic choriomeningitis virus (strain Armstrong)), sequence (P09992 whole entry, looked up): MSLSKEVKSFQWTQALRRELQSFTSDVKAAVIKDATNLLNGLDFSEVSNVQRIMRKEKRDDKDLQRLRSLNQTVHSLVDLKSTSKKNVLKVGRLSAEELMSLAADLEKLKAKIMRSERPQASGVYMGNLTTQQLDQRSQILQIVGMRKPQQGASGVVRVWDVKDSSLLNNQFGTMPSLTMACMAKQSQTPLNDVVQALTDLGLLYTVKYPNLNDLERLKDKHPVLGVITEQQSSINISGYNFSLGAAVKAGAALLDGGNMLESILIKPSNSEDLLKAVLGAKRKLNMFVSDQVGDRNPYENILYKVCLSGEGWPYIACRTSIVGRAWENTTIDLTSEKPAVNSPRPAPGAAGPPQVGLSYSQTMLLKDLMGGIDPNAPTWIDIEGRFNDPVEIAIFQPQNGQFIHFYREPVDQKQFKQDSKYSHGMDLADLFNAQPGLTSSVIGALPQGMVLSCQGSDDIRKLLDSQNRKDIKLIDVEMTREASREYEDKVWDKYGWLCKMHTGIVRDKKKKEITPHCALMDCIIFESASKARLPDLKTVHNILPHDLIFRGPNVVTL

CNCCc1ccccn1
inactive: all assays above

CC1(C)S[C@@H]2[C@H](NC(=O)Cc3ccccc3)C(=O)N2[C@H]1C(=O)O (tested in a mixture with another compound)
inactive: all assays above

CN1C(CCl)Nc2cc(Cl)c(S(N)(=O)=O)cc2S1(=O)=O (configuration not stated)
inactive: all assays above

NS(=O)(=O)Cc1noc2ccccc12
inactive: all assays above

NNc1nncc2ccccc12
inactive: all assays above

COc1cc(Cc2cnc(N)nc2N)cc(OC)c1OC
inactive: all assays above

C[C@H]1[C@H](NC(=O)/C(=N/OC(C)(C)C(=O)O)c2csc(N)n2)C(=O)N1S(=O)(=O)O (stereo in doubt)
inactive: all assays above

O=C1C(=O)c2ccccc2C(O)=C1C1CCC(c2ccc(Cl)cc2)CC1 (configuration not stated)
inactive: all assays above

Cc1ccsc1C(=CCCN1CCC[C@@H](C(=O)O)C1)c1sccc1C
inactive: all assays above

CC(=O)Nc1nnc(S(N)(=O)=O)s1
inactive: all assays above

CCCc1nc2c(C)cc(-c3nc4ccccc4n3C)cc2n1Cc1ccc(-c2ccccc2C(=O)O)cc1
inactive: all assays above

CS(=O)(=O)OCCCCOS(C)(=O)=O
inactive: all assays above

CN(C)CCC=C1c2ccccc2CCc2ccccc21
inactive: all assays above

Source: PubChem BioAssay (NCATS)
